# Test results taken from PubChem BioAssay.
# For some assays here: Entries with a potency or affinity are not part of this list. The source made the active and inactive calls.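 How the source made its calls, unless noted: active means compound raising the membrane signal above positive-control mean plus 3 SD in both repeats, and a primary screen hit; inactive means the rest.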
# Experiments:
# [1] = system: TRPC4 beta (transient receptor potential cation channel C4), mouse; assay: TRPC4 cation channel opening, retest – cell-based, Fluo4 calcium, HEK293 TRPC4beta/mu-opioid, duplicates, 10 µM, confirmation (AID 2426;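 active means fluorescence ratio normalized to control raised more than 50% in primary screen plus both repeat runs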;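 further: percent rise of integrated ratio over buffer wells lacking compound which define 0%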); conditions: Fluo4 calcium fluorescence, at 10 µM; hits give high values
# [2] = system: transient receptor potential cation channel C4 beta (TRPC4), mouse; assay: TRPC4 cation channel opening, second retest – cell-based, second round, Fluo4, HEK293 TRPC4beta/mu-opioid, 1 µM, confirmation (AID 2461;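 active means primary screen active and over 50% activation in each of two duplicate runs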); conditions: Fluo4 calcium fluorescence, at 1 µM; hits give high values
# [3] = system: TRPC4 (transient receptor potential cation channel C4 beta), mouse; assay: potentiation of DAMGO EC20 TRPC4 response – cell-based, second round, Fluo-4, HEK293 TRPC4beta/mu-opioid, 1 µM, confirmation (AID 2554;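 active means primary screen hit whose fluorescence ratio, in both repeats, exceeds the weak agonist control mean by 3 SD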); conditions: DAMGO EC20, Fluo-4 calcium flux, at 1 µM; hits give high values
# [4] = system: TRPC4 beta (transient receptor potential cation channel C4), mouse; assay: potentiation of DAMGO EC20 TRPC4 response – cell-based, Fluo-4, HEK293 TRPC4beta/mu-opioid, confirmation (AID 2555;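 active means primary screen hit whose calcium fluorescence ratio, in both repeats, exceeds the weak agonist control mean by 3 SD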); conditions: DAMGO EC20, Fluo-4 calcium flux, at 10 µM; hits give high values
# [5] = biological target: Short transient receptor potential channel 4 (Mus musculus) (UniProt Q9QUQ5); assay: blockers of DAMGO-evoked TRPC4 calcium flux – cell-based, Fluo4, HEK293 TRPC4beta/mu-opioid, confirmation (AID 2636;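 active means calcium signal cut by more than 3 SD below the full-agonist control yet still positive, in both repeats and the earlier primary screen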); conditions: at 10 µM; hits give high values
# Chain of Short transient receptor potential channel 4 (Mus musculus) (Q9QUQ5 whole entry, looked up): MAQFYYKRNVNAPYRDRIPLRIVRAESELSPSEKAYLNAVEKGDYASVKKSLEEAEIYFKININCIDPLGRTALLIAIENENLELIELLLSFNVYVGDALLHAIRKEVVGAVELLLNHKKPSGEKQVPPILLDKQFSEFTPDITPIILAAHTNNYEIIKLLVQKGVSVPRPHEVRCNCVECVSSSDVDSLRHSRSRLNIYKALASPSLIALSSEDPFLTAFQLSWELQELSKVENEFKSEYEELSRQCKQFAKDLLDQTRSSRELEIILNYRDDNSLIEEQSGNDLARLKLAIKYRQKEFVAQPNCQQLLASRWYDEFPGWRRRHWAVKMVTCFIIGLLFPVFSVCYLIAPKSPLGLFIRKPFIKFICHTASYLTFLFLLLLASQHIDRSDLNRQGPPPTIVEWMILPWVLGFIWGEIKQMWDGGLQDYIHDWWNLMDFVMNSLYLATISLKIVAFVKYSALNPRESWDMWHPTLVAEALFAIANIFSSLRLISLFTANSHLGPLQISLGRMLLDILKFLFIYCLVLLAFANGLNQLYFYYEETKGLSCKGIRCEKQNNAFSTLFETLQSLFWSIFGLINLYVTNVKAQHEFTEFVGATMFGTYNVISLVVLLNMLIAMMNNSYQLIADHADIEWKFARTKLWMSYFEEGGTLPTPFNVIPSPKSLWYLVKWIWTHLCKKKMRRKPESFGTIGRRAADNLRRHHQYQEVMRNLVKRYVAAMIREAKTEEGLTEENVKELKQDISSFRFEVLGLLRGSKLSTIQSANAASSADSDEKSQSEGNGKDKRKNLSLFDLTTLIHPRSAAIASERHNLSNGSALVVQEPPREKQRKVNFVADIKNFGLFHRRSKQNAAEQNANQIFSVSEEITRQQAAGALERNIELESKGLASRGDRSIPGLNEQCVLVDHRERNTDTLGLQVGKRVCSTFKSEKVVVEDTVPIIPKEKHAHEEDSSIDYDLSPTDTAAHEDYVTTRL
# [6] = biological target: Short transient receptor potential channel 4 (Mus musculus) (UniProt Q9QUQ5); assay: blockers of DAMGO-evoked TRPC4 calcium flux – cell-based, second round, Fluo4, HEK293 TRPC4beta/mu-opioid, 1 µM, confirmation (AID 2637;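 active means calcium signal ratio cut to more than 3 SD under the fully stimulated control mean yet still positive, in both repeats and the primary screen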); conditions: at 1 µM; hits give high values
# [7] = biological target: Short transient receptor potential channel 4 (Mus musculus) (UniProt Q9QUQ5); assay: potentiation of DAMGO-evoked TRPC4 calcium signal – cell-based, HEK293 TRPC4/mu-opioid, Fluo-4 calcium, EC20 DAMGO, dose response (AID 434941;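 active means earlier screen potentiator hit that boosts the TRPC4 ion channel at some dose, with a dose response; inactive means no potentiation, no dose response, or not a prior hit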;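 further: calcium entry triggered by an EC20 dose of DAMGO at the co-expressed mu-opioid receptor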)
# [8] = biological target: Short transient receptor potential channel 4 (Mus musculus) (UniProt Q9QUQ5); assay: block of DAMGO-driven TRPC4 calcium entry – cell-based, HEK293 TRPC4/mu-opioid, Fluo-4 calcium, dose response (AID 434942;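 active means primary screen inhibitor hit that blocks the TRPC4 channel at some tested dose, yielding a dose curve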)
# [9] = biological target: Short transient receptor potential channel 6 (Mus musculus) (UniProt Q61143); assay: TRPC6 blockade by TRPC4 inhibitor hits – cell-based, HEK293, membrane potential dye, duplicate, selectivity assay for TRPC4 inhibitor project, confirmation (AID 434948;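 active means active in primary screen and both duplicates, each dropping signal beyond three positive-control SD with fluorescence still positive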); conditions: HEK293 TRPC6, membrane potential dye fluorescence, at 10 µM, stimulated with maximal-effect acetylcholine; hits give high values
# Chain of Short transient receptor potential channel 6 (Mus musculus) (Q61143 whole entry, looked up): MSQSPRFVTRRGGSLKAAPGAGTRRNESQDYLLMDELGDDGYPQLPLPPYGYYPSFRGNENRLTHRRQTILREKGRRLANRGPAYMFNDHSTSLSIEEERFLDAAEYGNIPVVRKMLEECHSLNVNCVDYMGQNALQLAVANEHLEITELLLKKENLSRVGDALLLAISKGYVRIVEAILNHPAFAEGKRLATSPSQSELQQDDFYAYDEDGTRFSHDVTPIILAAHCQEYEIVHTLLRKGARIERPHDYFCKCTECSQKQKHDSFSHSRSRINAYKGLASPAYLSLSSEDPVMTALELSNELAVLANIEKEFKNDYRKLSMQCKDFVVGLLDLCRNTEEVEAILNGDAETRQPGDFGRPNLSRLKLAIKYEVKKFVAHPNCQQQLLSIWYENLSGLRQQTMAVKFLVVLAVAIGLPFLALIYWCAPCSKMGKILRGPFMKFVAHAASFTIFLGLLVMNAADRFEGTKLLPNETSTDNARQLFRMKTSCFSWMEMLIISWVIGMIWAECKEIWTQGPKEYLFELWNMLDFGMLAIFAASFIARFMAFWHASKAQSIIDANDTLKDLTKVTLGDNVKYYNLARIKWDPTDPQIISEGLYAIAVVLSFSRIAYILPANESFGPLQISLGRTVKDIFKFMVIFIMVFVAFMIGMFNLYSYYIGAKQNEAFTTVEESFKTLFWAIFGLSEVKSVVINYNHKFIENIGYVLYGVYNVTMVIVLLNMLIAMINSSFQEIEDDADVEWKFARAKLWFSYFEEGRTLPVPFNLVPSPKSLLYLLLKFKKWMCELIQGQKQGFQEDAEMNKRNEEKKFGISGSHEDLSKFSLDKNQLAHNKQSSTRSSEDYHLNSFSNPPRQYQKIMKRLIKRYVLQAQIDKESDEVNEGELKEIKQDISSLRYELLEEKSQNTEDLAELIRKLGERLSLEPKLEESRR
# [10] = biological target: Short transient receptor potential channel 6 (Mus musculus) (UniProt Q61143); assay: TRPC6 opening by TRPC4 activator hits – cell-based, HEK293, membrane potential dye, duplicate, selectivity assay for TRPC4 activator project, confirmation (AID 434950;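 active means membrane potential signal rise above negative control mean plus 3 SD in both duplicates, also active in the earlier TRPC4 screen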;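 on activation: 0% = buffer only wells and 100% = acetylcholine maximal-effect wells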); conditions: HEK293 TRPC6, membrane potential fluorescence, at 10 µM; activation: hits give high values; outcome: activation
# [11] = biological target: Short transient receptor potential channel 6 (Mus musculus) (UniProt Q61143); assay: positive modulators of mouse TRPC6 channel – HEK293 cells, membrane potential dye, duplicate, selectivity assay for TRPC4 potentiator project, confirmation (AID 434952); conditions: HEK293 TRPC6, membrane potential dye fluorescence, at 10 µM, maximal acetylcholine added after compound; hits give high values
# [12] = biological target: Short transient receptor potential channel 4 (Mus musculus) (UniProt Q9QUQ5); assay: calcium flux activators in TRPC4/5HT1a cells, counter-screen for TRPC4 activator project, cell-based, second counter screen, HEK293 TRPC4/5HT1a, Fluo-4 (AID 434977;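 active means calcium signal rise above buffer-control mean plus 5 SD in both duplicates, and also a hit in the primary screen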;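 further: plate controls were assay buffer for no effect and maximal serotonin response for full effect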); conditions: Fluo-4 calcium flux, at 10 µM; hits give high values
# [13] = serotonin-gated TRPC4 signal block – cell-based, second counter screen, HEK293 TRPC4/5HT1a, Fluo-4, counter-screen for TRPC4 inhibitor project, confirmation (AID 434978;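 active means primary screen active whose calcium signal fell more than 3 SD beyond the full-serotonin control mean in both duplicate plates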;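 further: serotonin given first at submaximal then at maximal dose after compound preincubation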); conditions: Fluo-4 calcium flux, at 10 µM, serotonin added to trigger calcium flux; hits give high values
# [14] = system: TRPC4 (mouse), co-expressed with 5HT1a in HEK293; assay: enhancement of serotonin-evoked TRPC4 response – cell-based, second counter screen, HEK293 TRPC4/5HT1a, Fluo-4, counter-screen for TRPC4 potentiator project, confirmation (AID 434979;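 active means signal rise over 3 SD above mean of control wells given weak agonist, in both repeats and first screen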); conditions: Fluo-4 calcium flux, at 10 µM, serotonin added at its EC20 dose; hits give high values
# [15] = nonspecific calcium rise without TRPC4 – cell-based, HEK293 mu-opioid receptor line, counter-screen for TRPC4 activator project, confirmation (AID 449723;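 active means hit in primary screen, with calcium signal over 5 SD above buffer well mean in both duplicates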;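 further: counter screen cells carry the mu-opioid receptor alone and lack TRPC4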); conditions: HEK293 mu-opioid cells, Fluo-4 calcium fluorescence, at 10 µM; hits give high values
# [16] = nonspecific potentiation of DAMGO calcium response – cell-based, HEK293 mu-opioid receptor line, counter-screen for TRPC4 allosteric potentiator project, confirmation (AID 449724;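 active means calcium signal rise more than 3 SD above the low-dose agonist control mean, in both duplicate plates and the primary screen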); conditions: HEK293 mu-opioid receptor cells, Fluo-4 calcium flux, at 10 µM, compound added before EC20 DAMGO stimulus; hits give high values
# [17] = nonspecific flux increase, KCNQ1-free cells – parental CHO cells, counter-screen for KCNQ1 potentiator project (AID 493006;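 active means duplicate-averaged activation above buffer control mean plus 5 SD of those controls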;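 on activation: fluorescence ratio of max minus min over baseline after K+ and Tl+ depolarization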); conditions: parental CHO-K1 cells, FluxOR thallium flux, at 10 µM; hits give high values
# [18] = biological target: Potassium voltage-gated channel subfamily KQT member 1 (Homo sapiens) (UniProt P51787); assay: enhancement of KCNQ1 channel thallium flux – FluxOR thallium flux, CHO cells, duplicates, confirmation (AID 493007;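 active means potentiation averaged over duplicate wells exceeding buffer-only control mean by more than 3 SD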;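 on outcome: cells depolarized by a potassium plus thallium sulfate stimulus after compound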;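 on potentiation: 0% = buffer-only wells and 100% = R-L3 activator control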); conditions: KCNQ1 cell line, FluxOR thallium flux fluorescence, at 10 µM; hits give high values, % of reference activator effect, buffer zero
# Chain of Potassium voltage-gated channel subfamily KQT member 1 (Homo sapiens) (P51787 whole entry, looked up): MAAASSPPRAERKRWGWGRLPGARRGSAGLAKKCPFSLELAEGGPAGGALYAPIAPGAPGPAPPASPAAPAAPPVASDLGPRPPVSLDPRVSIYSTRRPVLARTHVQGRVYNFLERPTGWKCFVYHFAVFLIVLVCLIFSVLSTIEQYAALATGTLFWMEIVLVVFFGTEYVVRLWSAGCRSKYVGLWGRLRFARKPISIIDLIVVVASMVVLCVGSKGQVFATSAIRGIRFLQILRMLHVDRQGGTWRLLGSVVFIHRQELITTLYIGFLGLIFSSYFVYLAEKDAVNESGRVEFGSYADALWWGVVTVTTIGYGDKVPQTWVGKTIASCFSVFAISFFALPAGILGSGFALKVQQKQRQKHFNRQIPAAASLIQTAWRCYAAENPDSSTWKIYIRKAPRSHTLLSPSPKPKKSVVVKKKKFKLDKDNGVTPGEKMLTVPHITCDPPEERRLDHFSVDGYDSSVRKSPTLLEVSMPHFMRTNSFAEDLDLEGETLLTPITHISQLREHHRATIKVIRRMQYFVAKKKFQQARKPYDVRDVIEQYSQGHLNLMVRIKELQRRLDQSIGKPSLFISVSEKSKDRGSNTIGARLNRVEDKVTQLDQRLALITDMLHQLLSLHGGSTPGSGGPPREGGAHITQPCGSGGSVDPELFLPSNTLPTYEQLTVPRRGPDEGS
# [19] = biological target: Potassium voltage-gated channel subfamily KQT member 2 (Rattus norvegicus) (UniProt O88943); assay: KCNQ2 thallium flux enhancement – KCNQ2-CHO-K1 cells, selectivity assay for KCNQ1 potentiator project (AID 493009;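 active means mean duplicate potentiation above the buffer control mean plus 5 SD of buffer wells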;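 further: assay conditions were tuned for KCNQ1 rather than KCNQ2 modulators; signal is max minus min fluorescence divided by baseline after thallium stimulus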); conditions: FluxOR thallium flux fluorescence, at 10 µM; hits give high values, scaled: buffer 0, activator control 100
# Chain of Potassium voltage-gated channel subfamily KQT member 2 (Rattus norvegicus) (O88943 whole entry, looked up): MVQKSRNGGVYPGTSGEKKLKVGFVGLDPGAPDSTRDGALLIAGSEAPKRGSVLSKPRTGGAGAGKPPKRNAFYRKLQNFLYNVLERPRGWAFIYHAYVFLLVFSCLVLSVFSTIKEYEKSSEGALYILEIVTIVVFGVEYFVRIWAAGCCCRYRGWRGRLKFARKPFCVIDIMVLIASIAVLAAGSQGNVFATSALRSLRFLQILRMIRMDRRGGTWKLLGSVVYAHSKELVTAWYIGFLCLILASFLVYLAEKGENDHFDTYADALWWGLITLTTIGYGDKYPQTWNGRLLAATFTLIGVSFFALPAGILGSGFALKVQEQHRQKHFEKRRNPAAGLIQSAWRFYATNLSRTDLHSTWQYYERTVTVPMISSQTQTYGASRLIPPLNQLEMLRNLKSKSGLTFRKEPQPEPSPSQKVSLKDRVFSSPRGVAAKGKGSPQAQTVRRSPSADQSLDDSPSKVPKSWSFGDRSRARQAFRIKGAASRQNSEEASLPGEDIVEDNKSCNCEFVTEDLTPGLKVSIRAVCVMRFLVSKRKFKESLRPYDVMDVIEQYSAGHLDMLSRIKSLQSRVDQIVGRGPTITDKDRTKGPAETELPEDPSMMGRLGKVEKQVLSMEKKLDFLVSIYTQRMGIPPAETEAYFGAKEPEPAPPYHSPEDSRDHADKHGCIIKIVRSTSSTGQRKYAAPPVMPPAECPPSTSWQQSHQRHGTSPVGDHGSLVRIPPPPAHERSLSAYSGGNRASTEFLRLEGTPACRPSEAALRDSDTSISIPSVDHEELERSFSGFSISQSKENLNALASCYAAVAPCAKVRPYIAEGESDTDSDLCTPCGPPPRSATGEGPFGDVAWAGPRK
# [20] = biological target: Potassium voltage-gated channel subfamily KQT member 1 (Homo sapiens) (UniProt P51787); assay: KCNQ1 activators by electrophysiology – IonWorks patch clamp, KCNQ1-CHO cells, orthogonal assay for KCNQ1 potentiator project, confirmation (AID 493184;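 active means current rise at least 3 SD above the untreated control mean in each of two repeat wells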); conditions: automated patch clamp current, at 10 µM; hits give high values
smiles,measurement,setting,value
Cc1cccc(C(=O)NNC(=S)NC(=O)c2cccs2)c1,activation,[1],158% (active)
same,outcome,[2],inactive
same,outcome,[3],inactive
same,outcome,[4],inactive
same,outcome,[5],inactive
same,outcome,[6],inactive
same,outcome,[7],inactive
same,outcome,[8],inactive
same,outcome,[9],inactive
same,outcome,[10],inactive
same,outcome,[11],inactive
same,activation,[12],124% (active)
same,outcome,[13],inactive
same,outcome,[14],inactive
same,activation,[15],36.4% (active)
same,outcome,[16],inactive
same,activation,[17],142% (active)
same,potentiation,[18],91% (active)
same,potentiation,[19],226% (active)
same,outcome,[20],inactive
O=c1c2cc(Br)ccc2nc(-c2cccc(C(F)(F)F)c2)n1O,activation,[1],449% (active)
same,outcome,[2],inactive
same,outcome,[3],inactive
same,outcome,[4],inactive
same,outcome,[5],inactive
same,outcome,[6],inactive
same,outcome,[7],inactive
same,outcome,[8],inactive
same,outcome,[9],inactive
same,outcome,[10],inactive
same,outcome,[11],inactive
same,activation,[12],111% (active)
same,outcome,[13],inactive
same,outcome,[14],inactive
same,activation,[15],60.8% (active)
same,outcome,[16],inactive
same,activation,[17],808% (active)
same,potentiation,[18],372% (active)
same,potentiation,[19],766% (active)
same,outcome,[20],inactive
CC(C)(C)c1ccc(C(=O)NC(=S)NNC(=O)c2cccs2)cc1,activation,[1],226% (active)
same,outcome,[2],inactive
same,outcome,[3],inactive
same,outcome,[4],inactive
same,outcome,[5],inactive
same,outcome,[6],inactive
same,outcome,[7],inactive
same,outcome,[8],inactive
same,outcome,[9],inactive
same,outcome,[10],inactive
same,outcome,[11],inactive
same,activation,[12],199% (active)
same,outcome,[13],inactive
same,outcome,[14],inactive
same,activation,[15],84.8% (active)
same,outcome,[16],inactive
same,activation,[17],136% (active)
same,potentiation,[18],97% (active)
same,potentiation,[19],188% (active)
same,outcome,[20],inactive
CCn1c(N)[n+](CC(=O)Nc2ccc(SC(F)F)cc2)c2ccccc21,activation,[1],200% (active)
same,outcome,[2],inactive
same,outcome,[3],inactive
same,outcome,[4],inactive
same,outcome,[5],inactive
same,outcome,[6],inactive
same,outcome,[7],inactive
same,outcome,[8],inactive
same,outcome,[9],inactive
same,outcome,[10],inactive
same,outcome,[11],inactive
same,activation,[12],10.3% (active)
same,outcome,[13],inactive
same,outcome,[14],inactive
same,outcome,[15],inactive
same,outcome,[16],inactive
COc1cc(OC)cc(C(=O)N[C@H](C(=O)OCC(=O)NC(C)c2ccccc2)C(C)C)c1 (stereo partly specified),activation,[1],118% (active)
same,outcome,[2],inactive
same,outcome,[3],inactive
same,outcome,[4],inactive
same,outcome,[5],inactive
same,outcome,[6],inactive
same,outcome,[7],inactive
same,outcome,[8],inactive
same,outcome,[9],inactive
same,activation,[10],36% (active)
same,outcome,[11],inactive
same,activation,[12],85.2% (active)
same,outcome,[13],inactive
same,outcome,[14],inactive
same,activation,[15],45.3% (active)
same,outcome,[16],inactive
same,outcome,[17],inactive
same,outcome,[18],inactive
same,outcome,[19],inactive
same,outcome,[20],inactive
O=C(N/N=C/c1cc([N+](=O)[O-])cc(Br)c1O)C12CC3CCC(CC(C3)C1)C2,activation,[1],82% (active)
same,outcome,[2],inactive
same,outcome,[3],inactive
same,outcome,[4],inactive
same,outcome,[5],inactive
same,outcome,[6],inactive
same,outcome,[7],inactive
same,outcome,[8],inactive
same,outcome,[9],inactive
same,activation,[10],28.5% (active)
same,outcome,[11],inactive
same,activation,[12],68.6% (active)
same,outcome,[13],inactive
same,outcome,[14],inactive
same,activation,[15],33.8% (active)
same,outcome,[16],inactive
same,activation,[17],158% (active)
same,potentiation,[18],43.5% (active)
same,potentiation,[19],163% (active)
same,outcome,[20],inactive
